Experimental data published in PubChem BioAssay (NCATS).
Results filed as inconclusive are left out. Calls of active or inactive are those of the source. Unless noted, calls follow the shape of the dose curve; as a rule, active = well fitted curve in the direction sought with a large enough effect; inconclusive = small, poorly fitted or top-dose-only effect, or another doubt; inactive = no such curve, though single readings can be large; an effect the other way counts as inactive or inconclusive.

Tests used:
[1] = qHTS profiling of the MIPE4 collection as inhibitors of Plasmodium falciparum (3D7) proliferation (AID 743344; call rule not given here;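 also: scaled between DMSO vehicle wells and 0.29 µM artemisinin as full inhibition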); conditions: P. falciparum 3D7 in erythrocytes, SYBR Green DNA fluorescence, 72 h; at 28.5 µM unless noted
How it was run: (§1)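 Erythrocytes infected with P. falciparum (0.3% parasitemia, 2.5% hematocrit) incubated with compounds 72 h at 37 C, 5% CO2. Lysis with saponin/Triton buffer containing SYBR Green I, overnight at room temperature in the dark; DNA fluorescence (485/535 nm) normalised to 0.29 uM artemisinin and DMSO.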

[2] = qHTS profiling of the MIPE4 collection as inhibitors of Plasmodium falciparum (DD2) proliferation (AID 743345; call rule not given here); conditions: P. falciparum Dd2 in erythrocytes, SYBR Green DNA, 72 h; at 28.5 µM unless noted
How it was run: as §1

[3] = qHTS profiling of the MIPE4 collection as inhibitors of Plasmodium falciparum (DD2) proliferation (Rep 2) (AID 743346; call rule not given here); conditions: P. falciparum Dd2 in erythrocytes, SYBR Green DNA, 72 h; at 28.5 µM unless noted
How it was run: as §1

[4] = qHTS profiling of the MIPE4 collection as inhibitors of Plasmodium falciparum (HB3) proliferation (AID 743347; call rule not given here;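 also: plate controls were DMSO vehicle wells for no effect and artemisinin wells for full effect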); conditions: P. falciparum HB3 in erythrocytes, SYBR Green DNA, 72 h; at 28.5 µM unless noted
How it was run: as §1

[5] = High-throughput drug toxicity screening in the BPDCN cell line Gen2.2 (AID 1224824; call rule not given here;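 also: cells exposed to compounds for 48 h before reading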); conditions: Gen2.2 BPDCN cells; at 45.8 µM (top of the series) unless noted
How it was run: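 Gen2.2, 500 cells/well, phenol red-free RPMI/10% FBS/Pen-Strep; 48 h cpd, 37 °C/5% CO2; CTG lum, 15 min RT. Norm: DMSO = 100%, bortezomib 9.2 uM final = 0%.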

[6] = qHTS assay for measurement of the activity of small molecule inhibitors on Zika virus induced Caspase-3 activity in human iPSC derived neural progenitor cells (hNPCs) (AID 1224857); also: % of control where 0% means no effect; nearly all actives have a fitted effect of over 65% in size
How it was run: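 After overnight (16–20 h) culture at 350 cells/well, hNPCs get compound, then ZIKV 2 FFU/cell one hour later. Six hours on, Caspase-Glo 3/7 is added and luminescence measured.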

[7] = qHTS assay for measurement of the activity of small molecule inhibitors on Zika virus induced Caspase-3 activity in human astrocytoma cells (AID 1224859);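 also: plate controls were ZIKV-infected untreated cells for no effect and uninfected cells for full effect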
How it was run: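 Inhibition of Zika-induced caspase-3/7 activity: SNB-19 cells, 1 h compound pretreatment, ZIKV 2 FFU/cell for 6 h at 37 C, Caspase-Glo luminescence read-out.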

[8] = qHTS Screen of the MIPE 4.0 Collection Against Ewings Sarcoma (RDES) (AID 1259252); also: nearly all actives have a fitted effect of over 35% in size; also: potency is read from the fitted curve at half-maximal effect
How it was run: (§2)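 After a 4 h attachment period in RPMI/5% FBS, cells were pin-dosed with test compounds; DMSO served as negative and 9.2 uM bortezomib (final) as positive control. Luminescent CellTiter-Glo signal at 48 h defined viability.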

[9] = qHTS Screen of the MIPE 4.0 Collection Against Ewings Sarcoma (TC71) (AID 1259253); also: nearly all actives have a fitted effect of over 40% in size; also: potency is read from the fitted curve at half-maximal effect
How it was run: as §2

[10] = qHTS Screen of the MIPE 4.0 Collection Against Ewings Sarcoma (EW8) (AID 1259255); also: nearly all actives have a fitted effect of over 35% in size; also: potency is read from the fitted curve at half-maximal effect;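 as to viability: 100% = DMSO-treated cells and 0% = medium-only wells without cells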
How it was run: as §2

[11] = qHTS Screen of the MIPE 4.0 Collection Against Ewings Sarcoma (TC32) (AID 1259256); also: nearly all actives have a fitted effect of over 45% in size; also: potency is read from the fitted curve at half-maximal effect
How it was run: as §2

[12] = P-glycoprotein substrates identified in KB-8-5-11 adenocarcinoma cell line, qHTS therapeutic library screen (AID 1346987); also: nearly all actives have a fitted effect of over 65% in size; also: potency is read from the fitted curve at half-maximal effect
How it was run: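 KB-8-5-11, a colchicine-selected P-gp-overexpressing KB-3-1 subline, was grown without colchicine for the assay. Cells were seeded at 500 cells/well, dosed in concentration-response and incubated 72 h at 37 degree C, 5% CO2. Viability was read by CellTiter-Glo luminescence.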

[13] = High-throughput drug toxicity screening in the BPDCN cell line Cal-1 (AID 1224825; call rule not given here); conditions: Cal-1 BPDCN cell viability, qHTS; at 45.8 µM (top of the series) unless noted
How it was run: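 500 Cal-1 cells/well, RPMI + glutamine + 10% FBS (phenol red-free); cpd added by pin tool; 48 h, 37C, 5% CO2; CTG 15 min RT, lumi read. Normalised: DMSO 100%, bortezomib 9.2 uM 0%.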

[14] = P-glycoprotein substrates identified in KB-3-1 adenocarcinoma cell line, qHTS therapeutic library screen (AID 1346986); also: % is scaled to controls: 0 for no effect and ±100 for the full control effect; nearly all actives have a fitted effect of over 60% in size
How it was run: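 Cells seeded 500/well in DMEM/10% FCS; compounds pinned in dose-response; 72 h incubation; CellTiter-Glo added, 5 min, luminescence. KB-8-5-11 run ±tariquidar to test reversal of P-gp resistance.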

SMILES	parasite growth, % of DMSO control [1]	parasite growth remaining, % of DMSO control (lower = more inhibition) [2]	parasite growth, % of control (lower = inhibition) [3]	growth, % of control [4]	cell viability, % of control (lower = more cytotoxic) [5]	Potency [6]	Potency [7]	Potency [8]	Potency [9]	Potency [10]	Potency [11]	Potency [12]	viability (% of control) [13]	Potency [14]
Nc1nc(N)c2nc(-c3cccc(O)c3)c(-c3cccc(O)c3)nc2n1	15.5%	10.5%	26.2%	11%	15.8%	inactive	inactive	23500 nM (active)	20900 nM (active)	23500 nM (active)	20900 nM (active)	11800 nM (active)		
CCOC(=O)C1=C(C)NC(=S)NC1c1cccc(O)c1 (stereo unspecified)	90.7%		85.5%	39%		inactive	inactive	264 nM (active)		93.5 nM (active)	inactive	4180 nM (active)	19.3%	
OCCNC1CCCc2c1[nH]c1ccc(-c3ccccc3)cc21 (stereo unspecified)	7.39%	15.7%	13.3%	3.72%		inactive	inactive	26400 nM (active)	20900 nM (active)	23500 nM (active)	18700 nM (active)	6510 nM (active)	0.798%	
Cc1cc(C(=O)NOCCO)c(Nc2ccc(I)cc2F)n(C)c1=O	51.4%	87.7%	84.7%	66.5%		inactive	inactive	inactive	inactive	inactive	inactive	inactive	30.2%	inactive
NC(=O)Nc1cc(-c2ccc(CN3CCOCC3)cc2)sc1C(N)=O	27.3%	46.5%	33%	33.4%		inactive	inactive	4690 nM (active)	332 nM (active)	93.5 nM (active)	187 nM (active)	1480 nM (active)	6.64%	
NS(=O)(=O)OC[C@@H]1C[C@@H](n2ccc3c(N[C@H]4CCc5ccccc54)ncnc32)C[C@H]1O	23.8%	92.9%	46.9%	51%		inactive	inactive	332 nM (active)	264 nM (active)	132 nM (active)	148 nM (active)			
CN[C@@H]1C[C@H]2O[C@@](C)([C@H]1OC)n1c3ccccc3c3c4c(c5c6ccccc6n2c5c31)C(=O)N[C@H]4O	5.29%	6.48%	14.9%	3.74%		inactive	inactive		209 nM (active)	418 nM (active)	187 nM (active)	1870 nM (active)		
CC(C)Oc1ccc(C(=O)N[C@H](CNC(=O)CN(C)C)Cc2ccc(-c3cn4cccc([C@H](C)O)c4n3)cc2)cc1Cl	5.62%	8.81%	12.6%	5.09%		inactive	inactive	235 nM (active)	372 nM (active)	235 nM (active)	4.2 nM (active)	26400 nM (active)	18.5%	
